# PubChem BioAssay AID463173 (ICCB-Longwood Screening Facility, Harvard Medical School, 2010)
# Screen size: about 52,000 compounds; about 4,300 (8.3%) were called active. The list comes from a sample in which actives are over-represented; it also holds similar structures and randomly drawn compounds. Unmarked numbers belong to inactive results. No stated cut-off is given here; in the data, active means survival mostly below about 52% (no sharp cut-off); inactive means mostly above about 56%.
# System: DeltatarO mutant
# Experiment: S. aureus survival, RN4220 and DeltatarO strains – OD600, teichoic acid synthesis inhibitors, primary screen (AID 463173)
# Settings: S. aureus RN4220 wild type/DeltatarO growth, OD600, 18 h, hits give low values, screened at 18.75 µg/mL (by protocol)
row,Compound,survival
1,CCOC(=O)c1noc2nc(C)n(Cc3cccc(C#N)c3)c(=O)c12,87%
2,CCOc1ccc(NC(=O)c2ccc(F)c(S(=O)(=O)N(CC)Cc3ccccc3)c2)cc1,78%
3,Clc1ccccc1-c1nc(Nc2ccccc2)nc2ccc(Br)cc12,47% (active)
4,Cc1cccc(CSc2ccc3nnc(CCNS(=O)(=O)c4ccccc4)n3n2)c1,68%
5,Cc1ccc(C(=O)c2oc3ccccc3c2NC(=O)c2cc(=O)c3ccccc3o2)cc1,57%
6,Cc1ccc2nc(-c3cccc(Cl)c3)c(Nc3ccc4c(c3)OCO4)n2c1,75%
7,Cc1cccc(OCC(=O)N(Cc2ccc(N(C)C)cc2)Cc2ccco2)c1C,42% (active)
8,COc1cc(/C=C(\C#N)C(=O)NCC2CCCO2)ccc1O (stereo not drawn),83%
9,O=C(Nc1cc(-c2nc3ccccc3s2)ccc1Cl)c1cc2ccccc2o1,105%
10,CC(C)(C)C(=O)N1c2ccccc2CCc2ccccc21,84%
11,Cc1ccc(CNC(=O)CSc2c3c(nc4ccc(Cl)cc24)CCCC3)cc1,76%
12,CCOC(=O)Cn1c(=O)oc2cc(S(=O)(=O)NCc3ccc(F)cc3)ccc21,72%
13,CCc1ccc(NCc2cc3ccc(OC)cc3n(CC(=O)Nc3ccc(F)cc3F)c2=O)cc1,79%
14,O=C1CC(c2nc(-c3ccc(Cl)cc3)no2)CN1c1ccc2c(c1)OCCO2 (stereo not drawn),115%
15,CCCCOc1ccc(C2=NC(c3ccncc3)=Nc3ccc(OCC)cc3N2)cc1,75%
16,Nc1nc(SC#CC(F)(F)F)ns1,13% (active)
17,Cc1ccc2nc(-c3ccc(NC(=O)COc4ccccc4C(C)(C)C)cc3)sc2c1,114%
18,CC(C)C(=O)Nc1nnc(S(=O)(=O)N2CCc3ccccc32)s1,78%
19,O=C(O)C1CC(=O)N(CCCN2CCOCC2)C1 (stereo not drawn),96%
20,CCOc1ccc(CNC(=O)c2cc3ccccn3n2)cc1,52% (active)
21,O=C(NC1CCS(=O)(=O)C1)Sc1ccccc1 (stereo not drawn),96%
22,CCSc1ncc(Cl)c(C(=O)Nc2c(C(=O)Nc3ccc(Cl)cc3)oc3ccccc23)n1,105%
23,CC1CCCCN1c1c(S(=O)(=O)c2ccc(Cl)cc2)cnc2ccccc12 (stereo not drawn),102%
24,Cc1ccc(CNC(=O)c2ccc3c(c2)nc2n3CCCC2)cc1,86%

row,Compound,survival
1,Cc1cccc(N2CCN(C(c3ccccc3)c3nnc(-c4ccccc4Cl)o3)CC2)c1C (stereo not drawn),51%
2,CCCCn1cc(S(=O)(=O)c2ccc(CC)cc2)c(=O)c2cc(F)c(N3CCCC(C)C3)cc21 (stereo not drawn),115%
3,Cc1nc(C)c(-c2ccc(SCC(=O)Nc3ccc(F)c(F)c3)nn2)s1,102%
4,CCN(Cc1nc(-c2ccc(OC)c(OC)c2)no1)S(=O)(=O)c1ccc(OC)cc1,47%
5,CCOc1ccc(-c2nnc(SCC(=O)NC3CCCCC3)nc2-c2ccc(OCC)c(OC)c2)cc1OC,78%
6,CC[n+]1c(C)sc2sc3ccccc3c21,68%
7,Cc1cccc(OCCOCCn2c(-c3ccc(Cl)cc3)nc3ccccc3c2=O)c1C,60%
8,CC(Oc1ccccc1)C(=O)Nc1ccc(OCc2cc(=O)n3ccsc3n2)cc1 (stereo not drawn),76%
9,CC(Nc1ccc(-c2nc(-c3ccco3)no2)cc1[N+](=O)[O-])c1ccccc1 (stereo not drawn),100%
10,Cc1ccccc1OCC(O)Cn1c(=N)n(CCN2CCCCC2)c2ccccc21 (stereo not drawn),71%
11,N#Cc1ccc(NC(=O)c2cc(-c3cccc(Cl)c3)on2)cc1,71%
12,CCOc1ccc(C2C(C(=O)Nc3ccc(C)cc3C)=C(C)Nc3c(C(=O)Nc4ccc(C)cc4)cnn32)cc1OC (stereo not drawn),94%
13,CCCc1cc(C(=O)Nc2c(C)nn(Cc3ccc(Cl)c(Cl)c3)c2C)no1,56%
14,COC(=O)c1cnn2c(C)c(Cc3c(C)cc(C)cc3C)c(C)nc12,83%
15,CCc1cccc(NC(=O)CN2c3ccccc3S(=O)(=O)c3ccccc32)c1,72%
16,COc1ccc(S(=O)(=O)Nc2cccc(-c3ccc(N4CCCC4)nn3)c2)cc1F,85%
17,Cc1nc2c3ccccc3nc(NNC(=O)CCC(=O)N3CCN(c4ccccc4F)CC3)n2n1,79%
18,Cc1cc(C)c(C#N)c(NC2CCCCC2)n1,87%
19,CCOc1ccc(NC(=O)c2c(NCc3cccs3)sc3c2CCC(C)C3)cc1 (stereo not drawn),129%
20,CCc1nc(-c2cc(S(=O)(=O)N3CCN(c4ccccc4)CC3)ccc2OC)no1,51%
21,COc1ccc(-c2nc(-c3cc4cc(Br)ccc4oc3=O)cs2)cc1,78%
22,CCOC(=O)c1c(NC(=O)C(C)Oc2ccc(Cl)c(C)c2)sc2c1CCCC2 (stereo not drawn),42% (active)
23,CCOC(=O)C1(C)C=C(Nc2ccc(C(N)=O)cc2)C(=O)N1c1ccccc1 (stereo not drawn),68%
24,CCOC(=O)c1c(SCC(=O)Nc2cccc(C)c2C)nc(=O)[nH]c1C,67%

row,Compound,survival
1,O=C(CCC1N=C2c3ccccc3N=C(SCc3ccccc3Cl)N2C1=O)N1CCN(c2ccccc2)CC1 (stereo not drawn),49% (active)
2,Cc1cc(C)cc(OCC(=O)N(Cc2ccc(C)o2)C2CCS(=O)(=O)C2)c1 (stereo not drawn),89%
3,CN(C)C(=O)CSc1n[nH]c(-c2ccccc2)n1,103%
4,COCCc1nn2c(=O)cc(COC(=O)COc3ccccc3C)nc2s1,73%
5,COc1cccc(-c2ncnn2-c2sc3c(c2C#N)CCCCC3)c1OC,86%
6,CCCn1c(NCc2ccccc2C)nc2ccccc21,108%
7,Cc1ccc(CNC(=O)CSCc2nc(-c3cccc(C)c3)oc2C)cc1,-5% (active)
8,COc1cccc(-c2ccnc3c(-c4ccc(F)cc4)c(C)nn23)c1,93%
9,CC(=O)c1cccc(Nc2nc(-c3ccccc3Cl)nc3ccccc23)c1,38% (active)
10,O=C(Nc1cccc(F)c1)c1ccc2c(c1)N(Cc1ccccc1)C(=O)c1ccccc1S2(=O)=O,80%
11,Cc1cccc(Oc2ccc3c(c2)Oc2ccccc2NC3=O)c1,73%
12,CCOc1ccc(-c2nc(CSCC(=O)NCc3ccc(Cl)cc3)c(C)o2)cc1,95%
13,CCc1nnc2c(N3CCN(c4cc(Cl)ccc4C)CC3)nc3ccccc3n12,-5% (active)
14,COc1cc(C(=O)Nc2cccc(OCc3cc(=O)n4cc(C)sc4n3)c2)cc(OC)c1OC,90%
15,CCOc1ccccc1NC(=O)C1CCCN(c2ncnc3onc(-c4ccc(F)cc4)c23)C1 (stereo not drawn),85%
16,CCOc1cccc2cc(-c3cn4c(n3)sc3ccccc34)c(=O)oc12,72%
17,COc1ccc(-c2cc(C(=O)Nc3c(C)nn(Cc4ccccc4C)c3C)no2)cc1,51%
18,Cc1ccc2nc(CSc3nnc(NC(=O)COc4ccccc4)s3)cc(=O)n2c1,67%
19,COc1ccc(CNC(=O)COCc2cc(-c3cccs3)on2)cc1,107%
20,Cc1ccc(NC(=O)Cn2nc(Cc3ccncc3)c3ccccc3c2=O)c(Cl)c1,66%
21,COc1ccc(NC(=O)C2CCCN(C(=O)c3cnn(-c4ccccc4)c3-n3cccc3)C2)cc1 (stereo not drawn),70%
22,Cc1ccc(CNC(=O)CCC(=O)N2CC(C)Sc3ccccc32)cc1 (stereo not drawn),45% (active)
23,CCOC(=O)c1ccc(NC(=O)c2csc3c2CCCC3)cc1,36% (active)
24,Cc1ccc(C(=O)CSc2ncn(-c3ccccc3)n2)c(C)c1,42%

row,Compound,survival
1,Cn1c(=O)c2c(nc(N3CCOCC3)n2Cc2cccc(Br)c2)n(C)c1=O,80%
2,COc1cccc(/C=N/NC(=O)CSCc2ccccc2)c1O,69%
3,CCCN1C(=O)c2[nH]nc(-c3ccccc3O)c2C1c1cccc(OCc2ccccc2)c1 (stereo not drawn),8% (active)
4,CCc1cccc(NC(=O)CSc2nc3ccccc3nc2N2CCCCC2)c1,-6% (active)
5,CCOc1c(Cl)cc(CNc2ccc3[nH]c(=O)[nH]c3c2)cc1OC,95%
6,Cc1cc(Nc2ccc(F)cc2)n2c(nc3ccccc32)c1C#N,89%
7,COc1cc(-c2noc(-c3ccc(NC4CCCCC4)c([N+](=O)[O-])c3)n2)cc(OC)c1OC,76%
8,O=C(Cn1ncc2c3ccccc3n(Cc3ccccc3)c2c1=O)N1CCCCCC1,82%
9,COc1cccc(C(=O)Nc2ccccc2-c2nc3ccccc3s2)c1,33% (active)
10,Cc1cccc(OCC(=O)Nc2ccc(NC(=O)c3ccco3)cc2)c1,83%
11,O=C(NC1CCCC1)C(c1ccccc1)N(Cc1ccccc1F)C(=O)c1ccco1 (stereo not drawn),102%
12,O=C(CCSCCc1ccccn1)Nc1cc(F)ccc1F,79%
13,CCNC(=S)N1CCC(NC(=O)c2ccccc2)CC1,110%
14,COc1ccc(N(Cc2cccs2)C(=O)COc2cccc(Cl)c2)cc1,42% (active)
15,Cc1ccc(OCc2ccc(-c3nc(C#N)c(NCc4cccnc4)o3)o2)cc1,51%
16,CC1CCN(S(=O)(=O)c2ccc3c(c2)N(CC(=O)O)C(=O)CO3)CC1,94%
17,CC1=C(C(=O)Nc2cccc(C(F)(F)F)c2)C2(CCCCCC2)OC1=O,32% (active)
18,COc1ccc2c(c1)c1c(c(=O)n(-c3ccccc3C)c(=O)n1CC(=O)NCc1ccc(C)cc1)n2C,75%
19,COc1ccc(C(=O)Nc2ccc3nc(N4CCCCC4)cc(C)c3c2)c(OC)c1,44% (active)
20,COc1cc(-c2cc(OC)c3c(C)oc(C)c3c(=O)c2)ccc1OC(=O)c1ccc(C)cc1,88%
21,O=C1OC(Nc2ccc3ncccc3c2)c2ccccc21 (stereo not drawn),30% (active)
